# Source: article PMC4336329 (PLoS ONE, 2015)
# Among all 310,000 compounds or so, about 14,000 (4.5%) showed an effect of 50% or more. The effect is printed as a negative number. What follows is part of a selection rich in strong results, with near analogues and random picks from the rest.
# Target: human ether-à-go-go-related gene (hERG) potassium channel (human, UniProt Q12809)
# Assay: primary screen, population patch clamp on CHO cells stably expressing hERG; higher = less effect of the substance
# 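Further: peak tail current of the secondary pulse compared with the same well before compound.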
# Sequence of human ether-à-go-go-related gene (hERG) potassium channel (Q12809 whole entry, looked up): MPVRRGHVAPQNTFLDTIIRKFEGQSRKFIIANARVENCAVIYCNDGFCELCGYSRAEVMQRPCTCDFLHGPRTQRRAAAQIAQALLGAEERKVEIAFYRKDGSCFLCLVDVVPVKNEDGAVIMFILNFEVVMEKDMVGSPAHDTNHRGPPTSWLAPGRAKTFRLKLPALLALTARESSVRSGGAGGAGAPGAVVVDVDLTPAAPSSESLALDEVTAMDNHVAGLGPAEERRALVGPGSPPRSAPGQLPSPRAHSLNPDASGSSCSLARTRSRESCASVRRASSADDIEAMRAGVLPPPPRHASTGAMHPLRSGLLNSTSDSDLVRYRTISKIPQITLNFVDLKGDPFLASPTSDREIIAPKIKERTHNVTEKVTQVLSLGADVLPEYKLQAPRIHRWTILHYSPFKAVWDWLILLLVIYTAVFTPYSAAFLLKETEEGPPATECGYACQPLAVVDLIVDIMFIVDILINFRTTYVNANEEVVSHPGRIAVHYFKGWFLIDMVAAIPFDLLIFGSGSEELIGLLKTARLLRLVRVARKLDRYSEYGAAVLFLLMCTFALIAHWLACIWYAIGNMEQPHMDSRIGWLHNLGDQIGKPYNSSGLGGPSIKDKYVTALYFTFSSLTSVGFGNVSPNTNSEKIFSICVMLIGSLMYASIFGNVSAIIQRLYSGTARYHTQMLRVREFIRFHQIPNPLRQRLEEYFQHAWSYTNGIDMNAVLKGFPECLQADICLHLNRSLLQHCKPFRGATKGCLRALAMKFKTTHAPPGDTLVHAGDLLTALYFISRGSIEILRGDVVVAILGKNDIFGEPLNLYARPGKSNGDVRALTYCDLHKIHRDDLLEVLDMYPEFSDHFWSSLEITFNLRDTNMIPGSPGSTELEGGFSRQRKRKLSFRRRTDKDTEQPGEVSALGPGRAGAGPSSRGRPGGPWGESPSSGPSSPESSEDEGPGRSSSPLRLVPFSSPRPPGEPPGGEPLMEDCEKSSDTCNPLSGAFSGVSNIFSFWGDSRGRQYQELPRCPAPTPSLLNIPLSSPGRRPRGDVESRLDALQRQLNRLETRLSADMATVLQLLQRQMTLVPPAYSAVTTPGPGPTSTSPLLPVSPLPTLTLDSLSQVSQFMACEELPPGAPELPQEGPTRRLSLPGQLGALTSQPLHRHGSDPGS
row,Compound,"hERG current change (%, negative = inhibition) at 10uM [%]"
1,COCCN1C(=O)c2ccccc2C(C(=O)Nc2ccc3c(c2)OCCO3)C1c1ccc(F)cc1 (centres unmarked),17.1
2,COC(=O)c1ccc(CN2CCC(CO)(Cc3ccc(OC)cc3)CC2)cc1,-66.1
3,COc1ccc(C(CNC(=O)Nc2ccc(Cl)cc2)N2CCN(C)CC2)cc1 (centres unmarked),-24.5
4,COc1cc(OC)cc(OC(=O)c2cccc(S(=O)(=O)N3CCN(C)CC3)c2)c1,-14.1
5,O=C(O)C(=O)O.O=[N+]([O-])c1cccc(OCCCN2CCC(Cc3ccccc3)CC2)c1,-78.1
6,C/C(=N\NC(=O)CN1CCN(Cc2ccccc2)CC1)c1cccs1,-50.9
7,CCC(CC)c1nnc(NC(=O)C2CCN(C(=O)c3ccco3)CC2)s1,20.1
8,Cc1cccc(-n2c(SCC(=O)Nc3nnc(C)s3)nnc2-c2ccoc2C)c1,-63.9
9,CCn1c2ccccc2c2cc(NC(=O)c3cccc([N+](=O)[O-])c3C)ccc21,7.76
10,Cc1ccc(Nc2nc(N)nc(CN3CCN(Cc4ccc5c(c4)OCO5)CC3)n2)cc1Cl,-81.2
11,CN1/C(=C\C(=O)CSc2nnc(N)s2)C(C)(C)c2ccccc21,0.532
12,O=C(c1cccc([N+](=O)[O-])c1)c1ccc2c(c1)OCCOCCOCCOCCO2,-69.8
13,Cc1c(CCO)c(=O)n(-c2ccccc2)n1S(=O)(=O)c1ccc(F)cc1,1.37
14,CCCN(N=Nc1cccc([N+](=O)[O-])c1)c1cccc([N+](=O)[O-])c1,3.14
15,CC(=Nc1ccccc1)c1sc2ccccc2c1O,-10.8
16,CCOC(=O)C1CCCN(S(=O)(=O)c2cccc3cccnc23)C1 (centres unmarked),-14.9
17,Cc1ccc(-n2c(O)c(/C=N/c3ncc(Br)cc3Br)c(=O)[nH]c2=O)cc1,2.79
18,COc1ccccc1Nc1c2ccccc2nc2ccccc12,-71
19,COc1ccc2cc(CN(CCCN3CCOCC3)Cc3nnnn3C3CCCCC3)c(=O)[nH]c2c1,-26.5
20,COc1ccccc1NC(=O)c1ccc(-n2ccnc2)c([N+](=O)[O-])c1,15.1
21,COc1ccccc1C1CCN(Cc2ccc(Cl)c(Cl)c2)CC1,12.3
22,COc1ccc2c(c1)C(NC(C)=O)C(=O)N2C (centres unmarked),-5.38
23,Cl.Clc1ccccc1CN1CCN(/N=C/c2ccncc2)CC1,-24.3

row,Compound,"hERG current change (%, negative = inhibition) at 10uM [%]"
1,O=C(c1cccc(Br)c1)N1CCCC1,0.701
2,CC1=C(C)CC(C(=O)NNC(=O)c2cccc(Cl)c2)C(C(=O)O)C1 (centres unmarked),12.3
3,CC1=NNC(=O)C1CCC(=O)N/N=C/C=C/c1ccccc1 (centres unmarked),1.22
4,O=[N+]([O-])c1ccc(N2CCN(C(=S)Nc3ccccc3)CC2)cc1,-4.16
5,CCNc1oc(-c2cccc3ccccc23)nc1C#N,15.7
6,Cc1nc(NNC(=O)c2ccc(Cl)cc2Cl)cc(-c2ccccc2)n1,6.97
7,Br.CCCCn1c(=N)n(CC(=O)c2ccc([N+](=O)[O-])cc2)c2ccccc21,-71.7
8,CN(C)CCN(C(=O)c1ccccc1Cl)c1nc2c(Cl)cccc2s1.Cl,-34.1
9,COC(=O)c1ccccc1NC1=C/C(=N\S(=O)(=O)c2ccc(C(=O)O)cc2)c2ccccc2C1=O,-15.5
10,Br.COc1ccccc1N1CCN(CCCCN2C(=O)c3ccccc3C2=O)CC1,-53.5
11,Cc1sc2ncnc(NCCCn3ccnc3)c2c1C,-46.1
12,Cc1ccccc1OCC(=O)N1CCCCCCC1,1.22
13,O=C(C1CCN(Cc2ccccc2)CC1)N1CCN(C/C=C/c2ccccc2)CC1.O=C(O)C(=O)O,-33.3
14,O=c1c2[nH]c3ccc(F)cc3c2ncn1CC1CCCO1 (centres unmarked),-16
15,CCCOc1ccc(Cn2c(C)nc([N+](=O)[O-])c2SCC(O)COC)cc1[N+](=O)[O-] (centres unmarked),-66
16,Cc1nn(C)c(C)c1/C=C1/CC2C3CC=C4CC(O)CCC4(C)C3CCC2(C)C1=O (centres unmarked),-8.03
17,O=[N+]([O-])c1cc(Cl)ccc1NCCc1ccccn1,-16.8
18,Cn1cnnc1Sc1cc(N2CCNCC2)ccc1[N+](=O)[O-],7.66
19,CCN(CC)c1ccc(NC(=O)c2ccc(Br)o2)cc1,-24.3
20,CCN(CC)C(=O)C1CCCN(C/C(C)=C/c2ccccc2)C1 (centres unmarked),-30.7
21,O=C(CN1CCCC1)Nc1ccccc1Sc1ccccc1,-13.5
22,COC(=O)C1=C(C)N(C)C(=O)NC1c1ccccc1 (centres unmarked),-5.95
23,COc1ccc(OC)c2nc(-c3cccnc3)ccc12,10.2

row,Compound,"hERG current change (%, negative = inhibition) at 10uM [%]"
1,COc1ccc2c(c1OC)C(=O)OC2C1c2c(cc3c(c2OC)OCO3)CCN1C (centres unmarked),-1.42
2,CC(C)[C@@H](C(=O)NC1CCN(Cc2ccccc2)CC1)N1C(=O)N2CCc3c([nH]c4ccccc34)[C@@]2(C)C1=O,-74.6
3,CC(CN1CCCCC1)c1ccccc1.O=C(O)C(=O)O (centres unmarked),13.1
4,COc1ccccc1-c1c(C)nn2c(N3CCOCC3)cc(C)nc12,2.71
5,CC(=O)NN1C(=O)/C(=C\c2ccc(Cl)cc2)SC1=S,0.662
6,COc1cccc(OCc2cc(C(=O)N(Cc3nccn3C)C(C)C)no2)c1,8.5
7,COc1ccc(CC(=O)Nc2ccc(-c3csc(C)n3)cc2)cc1,7.89
8,COc1ccccc1CNC(=O)COC(=O)Cc1cccc(F)c1,1.78
9,CCOc1ccc(-n2c(SCC(=O)Nc3nccs3)nnc2-c2ccoc2C)cc1,-56.1
10,CCOC(=O)N1CCN(C(=O)c2cccn3c(=O)c4sccc4nc23)CC1,-35.9
11,CCCCCn1nc(C(=O)N(CC(C)C)c2c(N)n(CCCC)c(=O)[nH]c2=O)c2ccccc2c1=O,-76.6
12,CC(=O)N1CCC2(CC1)C/C(=N\NC(=S)Nc1ccccc1C)c1cc(O)ccc1O2,-61.1
13,COc1ccc(C(=O)NN(C)c2nc(-c3ccccc3)nnc2C(F)(F)F)cc1,7
14,CCCNC(=O)NC(C)C12CC3CC(CC(C3)C1)C2 (centres unmarked),-12.6
15,C[C@@H]1CN(C(=O)c2cc(COc3cccc(C(F)(F)F)c3)on2)C[C@H](C)O1,8.11
16,COc1ccc(C2(C(=O)NCCCN(C)C)CCOCC2)cc1,7.45
17,COC(=O)c1[nH]c2ccccc2c1NC(=O)CN1CCCCCC1,-21.5
18,CCN1CCN(c2cc(C)c3cc(NC(=O)c4ccncc4)ccc3n2)CC1,-21.4
19,Cc1cc(N2CCN(S(=O)(=O)c3ccc(Br)cc3)CC2)n2ncnc2n1,-76.9
20,COC(=O)c1ccc(N2CCN(S(=O)(=O)c3ccc(Br)cc3)CC2)c([N+](=O)[O-])c1,10.6
21,Cc1ccsc1C(=O)N1CCCC(CCC(=O)NCc2ccccc2F)C1 (centres unmarked),-7.46
22,CC(=O)Nc1ccc(/C=N/N2CCCCC2)cc1,16.5
23,Cc1cccc(C(=O)NC(=S)N2CCN(c3ccc([N+](=O)[O-])cc3)CC2)c1,-2.77

row,Compound,"hERG current change (%, negative = inhibition) at 10uM [%]"
1,CC(=O)Oc1ccc2nc(-c3ccc(Br)o3)oc(=O)c2c1,21.5
2,CN1CCN(c2ncc3c(n2)CC(c2ccccc2F)CC3=O)CC1 (centres unmarked),-4.43
3,O=C(NCCc1ccccc1)C(=S)N1CCCCC1,9.48
4,O=C(CSCc1ccc([N+](=O)[O-])cc1)N/N=C/c1cccnc1,-60.2
5,O=C(NCCCN1CCc2ccccc2C1)Nc1ccc(Cl)cc1,-65.5
6,CN(C)CCCNC1=CC(=O)CC(c2ccccc2)C1 (centres unmarked),3.58
7,COc1ccccc1CNS(=O)(=O)c1c(C)nc2scc(C)n2c1=O,-8.78
8,O=C(Nc1cccnc1)c1ccc(Cl)c(S(=O)(=O)N2CCCCCC2)c1,-31.6
9,CCCCNC(=O)CC1N=C2c3ccccc3N=C(SCC(=O)Nc3cccc(C)c3)N2C1=O (centres unmarked),-52.6
10,CC(=O)c1c(C(C)=O)c(C)n(C(c2ccccc2)c2ccccc2)c1C,-9.83
11,COc1ccccc1C(=O)Oc1cc(N)n(S(=O)(=O)c2ccc(C)cc2)n1,-7.77
12,CC(C)CN(C(=O)CSc1nnnn1C)C1CCS(=O)(=O)C1 (centres unmarked),26
13,Cn1c(=O)[nH]c(=O)c2c1nc(SCC(=O)O)n2CCCc1ccccc1,3.89
14,CN(C)c1ccc(CN(C(=O)COc2ccc(F)cc2)C2CCS(=O)(=O)C2)cc1 (centres unmarked),-16.6
15,Cc1cc(-c2ccccc2)nc(N/N=C/c2ccco2)n1,-0.804
16,Cc1ccc2c(c1)C(c1ccccc1)N(C(=O)CC(C)C)CC(=O)N2 (centres unmarked),-28.5
17,COc1ccccc1N(C(=O)c1snc(C(N)=O)c1N)C(C(=O)NC1CCCC1)c1ccco1 (centres unmarked),-35.4
18,Cc1cc(C)n2nc(C(=O)Nc3ccc(S(=O)(=O)N(C)C)cc3)nc2n1,-2.93
19,Cc1ccc2nc(-c3cccnc3)cc(C(=O)N3CCN(c4ccc([N+](=O)[O-])cc4)CC3)c2c1,-68.2
20,Cc1cccc(Nc2nc(-c3c(C)nc4ccccn34)cs2)c1,0.479
